The source of these data is ChEMBL document CHEMBL4888484, “Replenishing the malaria drug discovery pipeline: Screening and hit evaluation of the MMV Hit Generation Library 1 (HGL1) against asexual blood stage Plasmodium falciparum ,using a nano luciferase reporter read-out” (2022).

Out of some 4,800 compounds screened, about 420 (8.8%) showed an effect of 50% or more. The full list was thinned out, with strong results kept by preference.

The assay deals with Plasmodium falciparum. In words: Confirmatory screen in NF54 nanoGlo assay, in single point, at 2uM, 72h. It counts as functional, Erythrocyte. The settings on record: timepoint 72 hour.
The % Inhibition is the relative decrease from the control value, in per cent. Consider `CC(C)(C)OC(=O)N1CCC[C@H]1C(=O)n1ccnc1`, for which the “% Inhibition” value is reported as -2%.
Take `N#Cc1nc2c(C#N)c(N)n(CCc3ccccc3)c2nc1C#N`: the “% Inhibition” value was determined as 87%.
Take `COCc1nncn1C1CN(C(=O)Cc2cc(OC)cc(OC)c2)C1`: the “% Inhibition” value is -16%.
In the case of `CCc1nc(NS(=O)(=O)c2cc(Cl)sc2Cl)no1` it was -4%.
Take `O=C(Cc1ccccc1)Nc1cccc2c1C(=O)N(c1ccccc1)C2=O`: the “% Inhibition” value is on record as -14%.
On to `Nc1ncn(C(=O)c2ccc(Cl)cc2)n1`, for which the “% Inhibition” value is reported as -14%.
In the case of `CN1CCN(C(=O)CNC(=O)c2cccc(Cl)c2)CC1` it was -2%; in that of `CCN1C(=O)C[C@H](C(=O)Nc2cnc3ccccc3c2)[C@H]1c1nccn1CC`, 2%.
With `COc1ccccc1C(=O)NC1=C(C)Nc2ncnn2[C@H]1c1c[nH]c2ccccc12`, the “% Inhibition” value came out at -5%.
For the molecule `CC(C)(C)C(=O)NCCNC(=O)c1ccccn1`, the “% Inhibition” value was 8%.
For the molecule `CC1CN(C(=O)COc2ccc3oc4ccccc4c3c2)CC(C)O1` (configuration not stated), the “% Inhibition” value is -3%.
In the case of `Cn1c(-c2ccc(-c3ccccc3)cc2)cn2cc(-c3cccc(Br)c3)nc12` it was 0%; in that of `Cc1n(CC(=O)c2ccccc2)c2ccccc2[n+]1CC(=O)c1ccccc1`, 68%.
In the case of `Cc1ccnc(CNC(=O)N[C@H]2CCc3ccc(F)cc32)c1` it was -10%.
In the case of `COc1ccc(-c2cn(-c3ccc(OC)cc3)c(N)c2C#N)cc1` it was -7%; in that of `CCCC(=O)Nc1ccc(N2CCN(CC(=O)N(CC)CC)CC2)cc1C(=O)O`, -2%; in that of `CC(C)[C@H](Nc1ccc2nccnc2n1)c1nnc2n1CCC2`, -8%.
Take `CC1=C(C(=O)Nc2cccc(Cl)c2)[C@H](c2csnn2)NC(=O)N1`: the “% Inhibition” value worked out at -20%.
`N#Cc1cccc(-c2n[nH]c3c2CN(c2ccc(-c4ccccc4)nn2)CC3)c1`: the “% Inhibition” value is recorded as 85%.
On to `CCc1ccc(/C=C/c2c[nH]c3ccccc23)[n+](CC)c1`, for which the “% Inhibition” value is 89%.
As to `O=C(NC[C@H]1CCS(=O)(=O)C1)c1ccc2[nH]c3c(c2c1)CCCC3`, the “% Inhibition” value was -6%.
In the case of `COc1ccc(CNC(=O)Cn2c(=O)n(Cc3cccc(OC)c3)c(=O)c3sccc32)cc1` it was 1%; in that of `COc1ccccc1C1c2[nH]c3ccccc3c2C[C@H]2C(=O)N(CC(O)c3ccccc3)CC(=O)N12` (some centres not stated), 33%; in that of `COc1ccccc1CN1COc2cc3c(cc2C1)OCO3`, 22%.
In the case of `Cc1cc(-c2ccccc2)nc(O)c1S(C)(=O)=O` it was -3%; in that of `Nc1cc2c(cc1C1=Nc3ccccc3C(c3ccccc3)(c3ccccc3)N1)OCO2`, 10%.
As for `CC[C@H]1Cn2c(C(=O)N3CCN(c4ccccn4)CC3)cc3c(Cl)ccc(c32)O1`, the “% Inhibition” value is recorded as -8%.
As to `Cc1cc(S(=O)(=O)NC[C@H]2CCCCN2)sc1C`, the “% Inhibition” value was determined as -9%.
Consider `Cc1cc(=O)[nH]c(-n2nc(C3CC3)cc2NC(=O)C(c2ccccc2)c2ccccc2)n1`, for which the “% Inhibition” value is listed as 91%.
Take `CCOc1ncccc1CNC(=O)CNC(C)=O`: the “% Inhibition” value is reported as 3%.
For `Cc1c(CCNC(=O)NCC2CC23CCc2ccccc23)cnn1C` (configuration not stated), the “% Inhibition” value was -4%.
On to `COc1ccc(C(=O)N[C@@H](C(=O)Nc2ccccc2C)c2ccc(Cl)cc2)cc1`, for which the “% Inhibition” value worked out at 7%.
As to `CCc1cc(C(=O)N2CCCCCC2)c2c(C3CC3)nn(-c3ccc(F)cc3)c2n1`, the “% Inhibition” value is 0%.
Take `C[C@@H](CN)N(C)c1ccnc2cc(Br)cnc12`: the “% Inhibition” value is reported as 98%.
Regarding `CN(C)C(=O)NCCc1ncc(C(F)(F)F)cc1Cl`, the “% Inhibition” value was determined as -5%.
For `Cc1nc2cc3c(cc2n1CC(=O)Nc1ccc(Cl)cc1)OCCCO3`, the “% Inhibition” value is given as -4%.
In the case of `Cc1ccc(OCCCOc2ccc(CO)nc2)cc1C`, the “% Inhibition” value is on record as 3%.
As for `CCCCC1NC(=O)N([C@@H]2CCC(=O)N[C@H]2c2ccccc2)C1=O` (some centres not stated), the “% Inhibition” value is 2%.
The same measure for `COc1cccc(-c2cc(O)cc(CC[C@H]3CCCCN3)c2)n1`: 73%; for `COc1ccccc1-n1cnc2cc(C(=O)N3CCCC3)ccc2c1=O`: -4%.
Regarding `CC(C)N(C(=O)c1cc(O)nc2ccccc12)C1CC1`, the “% Inhibition” value is reported as -2%.
Consider `Cc1nn(-c2nc3ccccc3[nH]2)c2c1[C@@H](c1cccnc1)CC(=O)N2`, for which the “% Inhibition” value turned out to be 79%.
For the molecule `O=C(CC1CCOCC1)NCc1ccccn1`, the “% Inhibition” value worked out at -11%.
For `Cc1ccc(S(=O)(=O)c2ccc3c(c2)Oc2ccccc2N3)cc1`, the “% Inhibition” value is given as -10%.
In the case of `Cc1nnc(-c2ccc3ccn(CC(=O)Nc4ccc(F)c(Cl)c4)c3c2)o1` it was 78%; in that of `COc1ccc(C(=O)N2CC(C(=O)O)CCC2c2ccccc2)cc1` (configuration not stated), 3%; in that of `CCC1=NN2C(=NC(C(=O)O)=C[C@H]2c2ccc(O)cc2)N1`, -7%.
In the case of `CC1(C)Oc2ccc(S(=O)(=O)NC3CCCCC3)cc2NC1=O`, the “% Inhibition” value is recorded as -8%.
As to `O=C(NC1CCCCCC1)c1cn(CC2(O)CCN(Cc3ccccc3)CC2)nn1`, the “% Inhibition” value was -4%.
Regarding `O=C(NC1CCN(Cc2ccccc2)CC1)c1cnn2c(-c3ccc4c(c3)OCO4)ccnc12`, the “% Inhibition” value is on record as 3%.
Turning to `Cc1noc(C)c1CN1C[C@@H]2Oc3cc(F)ccc3C(=O)N(C)[C@@H]2C1`, the “% Inhibition” value is 92%.
Consider `Cc1nnc2ccc(S(=O)(=O)N(Cc3ccccc3F)c3ccccc3)cn12`, for which the “% Inhibition” value stood at -16%.
As to `CNC(=O)c1cnc(C=Cc2cnc(-c3cccnc3)s2)s1`, the “% Inhibition” value is recorded as 0%.
Consider `N#Cc1ccc(N[C@H]2CCCN(Cc3ccc(F)cc3F)C2=O)cn1`, for which the “% Inhibition” value amounted to -10%.
For the molecule `CCc1cc(C(=O)N2CCC3(CC2)C[C@H](c2ccccc2)C(=O)N3C)no1`, the “% Inhibition” value is -8%.
Consider `CCNC(=O)C[C@H]1CCCCN1C(=O)C1CCN(Cc2csc(C)n2)CC1`, for which the “% Inhibition” value is recorded as -1%.
On to `O=C(NCCN1CCCCC1)c1n[nH]c2c1CCc1ccccc1-2`, for which the “% Inhibition” value is 1%.
In the case of `COc1ccc(Cn2nc(C)n(-c3cccc(F)c3)c2=O)cc1` it was -1%.
Regarding `CC1CC(C)(C)CCC1NC(=O)NC1CCN(C)C1=O` (configuration not stated), the “% Inhibition” value is on record as -4%.
As for `Fc1ccc(-c2csc(N3CCC[C@H](c4cn[nH]c4)C3)n2)cc1`, the “% Inhibition” value is on record as -1%.
In the case of `O=C(Cc1ccccc1F)N1CC(n2cnnc2C2CCOCC2)C1` it was -14%; in that of `CC(NC(=O)N[C@@H]1C=C[C@H](CO)C1)c1ccncc1F` (some centres not stated), 2%; in that of `Cc1c(Cl)cccc1NC(=O)[C@H]1CC(=O)N(c2ccc(OCc3ccccc3)cc2)C1`, -3%.
`CC1([C@@](O)(C#CC[N+]2(C)CCCCC2)c2ccccc2)CCCC1`: the “% Inhibition” value came out at 50%.
For the molecule `CN1CCN(C(=O)C[C@@H]2CCN3C[C@@H]2/C=C\COc2ccccc2CN(C(=O)CC(C)(C)C)CC3=O)CC1`, the “% Inhibition” value is given as 5%.
Take `CCC[C@H]1C(=O)NCCN1C(=O)c1cnn(CC2CCOCC2)c1C`: the “% Inhibition” value is reported as 8%.
In the case of `Cc1ccc(S(=O)(=O)c2c(NS(=O)(=O)c3ccccc3)n(CCc3ccccc3)c3nc4ccccc4nc23)cc1`, the “% Inhibition” value was 100%.
